Measured values from PubChem BioAssay AID1508600 (Functional Genomics Laboratory (NCATS/FGL), 2020).
Hit rate of the full screen: of about 53,000 sequences, about 3,700 (7%) were called active.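 The calls were made as follows: active = gene knockdowns whose robust z-score for IL-1 alpha signal is at least 2 or at most -2, so actives lie on both sides; inactive = the rest.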 The full list was thinned out, with actives kept by preference.

assay: Components of the Cytosolic LPS Sensing Pathway: Gene Identification via Genome-wide siRNA Screen; conditions: RAW264.7 macrophages, IL-1a HTRF, actives lie on both sides, screened at 100 nM (by protocol), cells primed 5 h with Pam3CSK4 first;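 also: robust z of the log signal after scaling to non-targeting control siRNA wells of the plate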
How it was run: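 Knockdown: 100 nM siRNA, 48h, RAW264.7. Stimulation: Pam3CSK4 5 h, then LipidA via TransIT-TKO 24 h. Output: supernatant IL-1a HTRF, negative-control-normalized, log robust z-score; viability by CellTiter-Glo.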

Sequence | z-score
GCUAGAGCUCACCAAAUAATT against Fam83a | 0.759 (inactive)
CCAUCAUUGCUCGUAUUGGTT against Olfr656 | -2.9 (active)
GCAAGGAAAAUCUAUACCGTT against Rgs2 | -0.954 (inactive)
GGUGAAGAUCUGAUAAGAATT against Epb41 | -1.44 (inactive)
CCAGCUAAAAAGAUGGUAGTT against Rreb1 | 0.319 (inactive)
GGAACCAAUCGGGAUUUUGTT against B330016D10Rik | 0.179 (inactive)
CCGAUUGAAAUAUGAAUCCTT against Cuedc1 | 1.22 (inactive)
GGACUGUCAGUACUGUCAATT against Agr3 | 0.445 (inactive)
GCCCAUCUUAGCAUUCUCUTT against Aldh4a1 | -1.91 (inactive)
GCACCUUCCAUCGGAAUGCTT against Tyw5 | -0.269 (inactive)
GCAGAGGGCAACUCGUAAGTT against Gm6034 | -0.843 (inactive)
GGCUAAAACAGGAAAUCUGTT against Mip | -0.398 (inactive)
GGAAACAUCCAAGAAAAAUTT against Ap1s2 | -0.489 (inactive)
GCUAGGUAUCUAAGGAUAUTT against Fig4 | -0.579 (inactive)
GCCAGGAAUCACAAGAGCUTT against Mtg1 | 0.571 (inactive)
GGUUUUAUCUCUUGUGCCCTT against Myl10 | -0.565 (inactive)
GCUAGAUCUUUCAUCCAACTT against Lrtm1 | 1.2 (inactive)
GGAAAAAGAGGCCAAAAAGTT against Arid4a | -0.221 (inactive)
CCAGUUAAAAAGGUUCCAATT against Ccdc169 | 1.46 (inactive)
GGAUAAAAAUCACCCACUGTT against Vwa8 | 0.21 (inactive)
GCCAAUAGUAACCAGCCAGTT against Prkab1 | -2.07 (active)
CGACGAAUGUCCUGAACAUTT against Tmem106a | -0.193 (inactive)

Sequence | z-score
GGUUCUUGGAUAAAUCAAGTT against Mrpl40 | 2.41 (active)
GCCCAGAAAUAUAAUCAAATT against Bub1 | 2.17 (active)
GGAAGACACAUUUUUCCAUTT against Serpinb9e | 0.733 (inactive)
GGUGAUGAUGAUGUCUUUGTT against B3gnt7 | 1.93 (inactive)
GGGAAUCGGACCAACUUACTT against Adssl1 | 3.64 (active)
GCUGCCUACCUGUGAAAGUTT against Pgam2 | 2.82 (active)
CCAAAUCGCUUCACAUAAUTT against Atp6v1g2 | -1.1 (inactive)
GCUUCACAGAAGCUUUGUGTT against Ccl4 | -0.156 (inactive)
GUUCACACACGAAUUUGACTT against H2-Oa | -2.32 (active)
GGCCCUGUUGCUAUGUGUUTT against Map1s | 2.06 (active)
CGCUAUGGUUUCUCAGCUUTT against Myh4 | -0.02 (inactive)
GCUAGUAUUCUAAGAUCUUTT against Mpp6 | 2.25 (active)
GGUGGAAGAGGUCAAAUAATT against Denr | 1.05 (inactive)
GCGGCUCCAUCAGAAAAUGTT against Htatip2 | 0.526 (inactive)
GCGAAAGACGAUCAAAACCTT against Scn1a | 0.841 (inactive)
CCCUCUACACUAUACCACATT against Olfr347 | -0.498 (inactive)
GGGCAACACAGGACAUCUATT against Amot | -0.35 (inactive)
GGGAAUAGCAAACUUAUCUTT against Nfil3 | -0.688 (inactive)
CCGUGGAUUGUGGAAUAAUTT against Xpnpep3 | -1.39 (inactive)
CUCAGAUAUUCUUUUCCCATT against Olfr142 | -1.25 (inactive)
CCUAUGGCCAUGAUCCUUATT against Olfr575 | 1.29 (inactive)
GGCGAUUUACAAGCUGAAGTT against Guca1b | 0.566 (inactive)

Sequence | z-score
GGACAAAACUAAACAGCAATT against Smarcal1 | -0.662 (inactive)
CCAGAGAUUCCCACACGUCTT against Havcr1 | -1.37 (inactive)
GGUCCUAGGUACAAUCACUTT against Slfn10-ps | -2.58 (active)
CCUUUUACACUCUAGUAUGTT against Ptger4 | -0.349 (inactive)
CCACUAUGUUCUGUGGCAATT against Olfr736 | -2.33 (active)
GGUAAAAGCUGUUUGAGAGTT against Smim3 | -3.43 (active)
CGAAUUUUGGAGAUGUAUGTT against Ddias | 0.376 (inactive)
GGGAAUUGCCUCAGCUAAGTT against Men1 | 2.95 (active)
ACCUGAAUUUGGUGACUGATT against Rdh18-ps | 0.368 (inactive)
CCUAUUACUCAAACACAGATT against Arl5b | -0.257 (inactive)
GGCAAAAAGGCAGUAGCCATT against Ncl | 0.644 (inactive)
GGAAGAUACGUGCAAAAUGTT against Rbms2 | -0.562 (inactive)
GGCCAAAGAGUUCAGCCUATT against Prrx2 | -0.29 (inactive)
GGAAAUAAAACAGAUUUGGTT against Atpaf1 | 0.576 (inactive)
GGAUGAAAAUCUCUGUCCUTT against Trpa1 | 0.604 (inactive)
GAUUCUCCAUUGCCCAAUGTT against Lce1i | 0.0132 (inactive)
GGCUUUUCUGCCAUUUAUGTT against Sox18 | 0.23 (inactive)
CCUCAACACUCAGCUCAAUTT against Ifna14 | -2.67 (active)
GGCUAAUGGACAAAAAAUUTT against Pacrgl | 0.28 (inactive)
GGCAACAAUGGUUGUCUUGTT against Ctsr | 0.515 (inactive)
GGACGAGUCACACUUUGGATT against Cdyl2 | -0.328 (inactive)
GGCAAAAUAGAGAAAUACATT against Lima1 | 2.37 (active)

Sequence | z-score
GGCUCAUGUAAGAUAAUUATT against Kcns3 | -1.03 (inactive)
GGGUUGAAAGAGCUUGCCATT against Vmn1r198 | -2.56 (active)
GCAUACAGCUCAACAGUCATT against Padi2 | -0.51 (inactive)
GCAGAGGCUCGUCCAUAUATT against Dnpep | -0.205 (inactive)
GGACCAUACAUAUUCAAAATT against Aph1b | 0.0294 (inactive)
GCAUAUGCGAACAGUAAAATT against Rab28 | -0.182 (inactive)
GGACCUUUAGCUGGUUUAGTT against Sowaha | 0.559 (inactive)
GGAUAGGUUUCUGUAUUUATT against Znrf1 | 0.621 (inactive)
GGAGCUGACAGAGAGAUUCTT against Ankrd40 | -2.77 (active)
GGUGUAGGCUGUCCAAUAATT against Rtel1 | 0.74 (inactive)
GGUGUGCUCUGUAAAUCAUTT against Trappc2 | 0.656 (inactive)
GGAGUGCUGAUAAAAGAAGTT against Atp5mpl | -0.952 (inactive)
GCCCAUUGAUCCGGAGUAATT against Dusp28 | 0.252 (inactive)
CCAGACACGCAUUGCGAAATT against H2-M2 | 0.357 (inactive)
GCCAAGUGCUACAACAUCCTT against Ifitm5 | -0.64 (inactive)
GGACACUUAAAGAUCCUGCTT against Armc7 | -0.545 (inactive)
GGGUUGCUACUCACAAUGUTT against Syngr2 | 0.244 (inactive)
GGACAUGGAUCAAAGUUCATT against Zfp40 | -0.645 (inactive)
GGGUCACGUGCUGUCUCAUTT against Slc22a20 | -1.55 (inactive)
GGUCAGCAUUAUCAAGCCUTT against Hsd11b2 | 0.159 (inactive)
CCCAAAAUACAUCAUCAAUTT against Psmc2 | -0.444 (inactive)
GGAUUCCAAAUGCUUACAATT against Lysmd3 | 0.757 (inactive)

Sequence | z-score
GCAGAUAAUUUUAACCCUCTT against Inpp5b | 0.641 (inactive)
GGAGUUUUCAAAAAACAGATT against Dsc2 | -0.356 (inactive)
GGGAAGUUCAGUUCAAUACTT against Hps4 | 1.11 (inactive)
GGAAGCAUGUGAGAGAAAATT against C130026I21Rik | -1.03 (inactive)
GGGCAAUUUGGACUGUUUUTT against Jam3 | -0.973 (inactive)
GGUGAUUGUCAAGAUUAUGTT against Olfr651 | -2.1 (active)
GCAAGUCCAUUCUUUUUCATT against Tmprss11g | -0.643 (inactive)
CGGCAUGAGCAGUUUAUAUTT against Col19a1 | -1.04 (inactive)
GGAUGUCAACAUUCGAGAUTT against Tmem231 | 0.993 (inactive)
GAAGGGACUUCAAAGUUGATT against Ndufb10 | 3.3 (active)
GGUUCAACAAAACAGGCUUTT against Serpina1f | -1.01 (inactive)
GGAGCUGGAGAAGUUACUUTT against Amigo3 | 2.06 (active)
GCACAAAAAAGUGAUAUUGTT against Hdlbp | 0.41 (inactive)
CGAGAUCGAGUACUCAACUTT against Vps39 | -2.96 (active)
GGAUACAAUCCUUUUGGAUTT against Dnajb1 | 0.205 (inactive)
GGCAUGAGCUAUCAGGACUTT against Efcab6 | 1.37 (inactive)
CGAGGAUUUCUGUUACUUATT against Lyst | 1.19 (inactive)
GGACCUAUCAACUGAGUUUTT against Hrc | 1.06 (inactive)
GGCAGCAUUACACUGAAUCTT against Slc36a4 | 0.436 (inactive)
GGUCUACGCUAUCCUAGUUTT against Grin1 | -2.23 (active)
